Bioassay records as filed in PubChem BioAssay.
uPA generation – blocks generation of uPA at the cell surface; cell surface uPA generation assay, qHTS; Potency, µM (series often up to 38.3 µM), without a hit: at the top dose activity change, negative = inhibition, actives largely listed as inhibitors; 330,000 compounds, 0.31% hits; AID 540303; active = well fitted inhibition curve with a large enough effect; inconclusive = small, poorly fitted or top-dose-only effect; inactive = no such curve, though single readings can be large or run the other way; tested in mouse RAW 264.7 cells; note: potency is the fitted concentration of half-maximal effect; nearly all actives have a fitted effect of over 55% in size
DT40 TDP1 no CPT – qHTS for Inhibitors of human tyrosyl-DNA phosphodiesterase 1 (TDP1): qHTS in cells in absence of CPT; Potency, µM (doses to about 46.2 µM), without a hit: at the highest dose activity change, negative = growth inhibition, most hits filed as inhibitors; 420,000 compounds, 15% hits; DT40 Tdp1-/- hTDP1 cells, no CPT, ATP luminescence, 48 h; note: potency is the fitted concentration of half-maximal effect; nearly all actives have a fitted effect of over 55% in size
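Readout: luminescence from CellTiter-Glo after 30 min in the dark at RT. Cells: DT40 Tdp1-/- with stable hTDP1, 400/well. Exposure: compounds alone, ≥48 hr, 37 °C.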
HT1080 IDH1KD tx – kills HT-1080 cells with IDH1 knockdown | HT-1080 IDH1 knockdown viability, ATP luminescence, 48 h | Potency, µM (top dose mostly 46.1 µM), without a hit: at the top dose activity, negative = toxicity, usual class: cytotoxic | 360,000 compounds, 2% hits | AID 686971;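 note: potency is the fitted concentration of half-maximal effect; 0% = DMSO wells and -100% = cell-free medium wells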
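CellTiter-Glo luminescence after 48 h compound exposure at 37 degrees C of IDH1-knockdown HT-1080 cells in 5% FBS RPMI. %Activity scaled between DMSO wells and cell-free media wells, with curves fitted and assigned curve classes.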
IL-1B inflam inh – inhibitors of inflammasome signaling (IL-1 beta secretion); THP-1 LPS/ATP IL-1B secretion, AlphaLISA, 16 h; stronger effect = lower value; activity change, % at 57.5 µM; 360,000 compounds, 4.7% hits; in the data active = activity change below about -50%; inconclusive = mostly about -30% to -49%
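THP-1 cells pretreated 1 hr with compounds (up to 57.5 uM final), then stimulated with LPS (250 ng/mL final) plus ATP (1.25 mM final); secreted IL-1B measured by AlphaLISA after 16 hr, decreased signal indicating inhibition.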
TDP1 cell CPT – DT40-hTDP1 cell growth loss with CPT | AID 686979 | 420,000 compounds, 12% hits | chicken DT40 Tdp1-/-;hTDP1 cells + 20 nM CPT, ATP luminescence, 48 h | Potency, µM (series often up to 46.2 µM), for inactives: top-dose activity change, negative = growth inhibition, hits mostly inhibitors; note: potency is the fitted concentration of half-maximal effect; nearly all actives have a fitted effect of over 55% in size
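Cell growth measured by CellTiter-Glo luminescence after a minimum 48 h, 37 C compound exposure with 20 nM CPT in Tdp1-knockout DT40 cells stably expressing hTDP1, seeded 400/well; qHTS titration format.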
HT1080NT lethal – kills 2HG-producing HT-1080-NT fibrosarcoma cells; HT-1080-NT fibrosarcoma viability, CellTiter-Glo ATP luminescence, 48 h; Potency, µM (doses to about 46.1 µM), without a hit: top-dose activity, negative = less viability, hits mostly cytotoxic; 360,000 compounds, 1.6% hits; AID 686970;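 note: NT is the 2HG producing partner of a matched IDH1 knockdown line; potency is the fitted concentration of half-maximal effect; 0% = DMSO-treated cells and -100% = media-only wells without cells; nearly all actives have a fitted effect of over 55% in size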
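Viability by CellTiter-Glo luminescence after 48 h compound exposure at 37C of HT-1080-NT cells (750/well, RPMI, 5% FBS). % activity scaled between DMSO wells and medium-only wells, then curve-fitted and categorized by curve class.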
Starred values were filed as active, the others as inactive. Sampled rows, rich in hits. Any-hit rate of the full collection: about 19%. Unless noted, calls come from the whole dose curve; as a rule, active = well fitted curve in the direction sought with a large enough effect; inconclusive = small, poorly fitted or top-dose-only effect, or another doubt; inactive = no such curve, though single readings can be large; an effect the other way counts as inactive or inconclusive. Unless noted, % is set by controls: 0 for no effect and ±100 for the full control effect.

What do the screens show for `Nc1nonc1C(=O)NCCNCc1ccccc1OCc1ccccc1F`?
uPA generation: -6.1%; DT40 TDP1 no CPT: 20.6µM*; HT1080 IDH1KD tx: inconclusive; IL-1B inflam inh: -28.4; TDP1 cell CPT: inconclusive; HT1080NT lethal: inconclusive

Results for Cc1cc(C)c(NC(=O)CSc2ccnc(=O)[nH]2)c(C)c1 ?
DT40 TDP1 no CPT: -27.9%; TDP1 cell CPT: inconclusive

What do the screens show for `c1ccc(CNc2ncnc3ccc(-c4cccnc4)cc23)cc1`?
DT40 TDP1 no CPT: 16.4µM*; TDP1 cell CPT: 14.6µM*

Results for CCCC(c1nnnn1Cc1cccs1)N1CCN(C)CC1 (stereo not drawn) ?
uPA generation: 1.2%; DT40 TDP1 no CPT: -4.1%; HT1080 IDH1KD tx: -0.2%; IL-1B inflam inh: -2.3; TDP1 cell CPT: 4.4%; HT1080NT lethal: -4.0%

What do the screens show for `CCN(CC)C(=O)CSc1nc2cc3c(cc2c(=O)n1CCCCCC(=O)NCc1ccc(OC)cc1)OCO3`?
uPA generation: -18.8%; DT40 TDP1 no CPT: inconclusive; HT1080 IDH1KD tx: 11.3%; IL-1B inflam inh: -64.5*; TDP1 cell CPT: inconclusive; HT1080NT lethal: 18.7%

How did COCOCCn1cc(CN2CCS(=O)(=O)N(Cc3ccc(-c4ccccc4)cc3)C(C(C)C)C2=O)nn1 (stereo not drawn) do in these assays?
DT40 TDP1 no CPT: 23.1µM*; HT1080 IDH1KD tx: -7.5%; IL-1B inflam inh: 6.0; TDP1 cell CPT: inconclusive; HT1080NT lethal: -0.7%

Results for CCOC(=O)[C@]12CCC=C1N(Cc1ccc3c(c1)OCO3)C(=O)[C@H](CC(=O)NCCCOC)C2 ?
DT40 TDP1 no CPT: -26.6%; HT1080 IDH1KD tx: 13.0%; IL-1B inflam inh: 24.3; TDP1 cell CPT: -9.6%; HT1080NT lethal: 15.8%

Results for Cc1cc(C(=O)N/N=C/c2cc(N=Nc3ccccc3)ccc2O)n[nH]1 ?
uPA generation: -19.4%; DT40 TDP1 no CPT: 6.51µM*; HT1080 IDH1KD tx: inconclusive; IL-1B inflam inh: 65.2; TDP1 cell CPT: 5.8µM*; HT1080NT lethal: inconclusive

What do the screens show for `COc1ccccc1CN1CCC(CNS(=O)(=O)c2cc(-c3onc(C)c3C)ccc2OC)CC1`?
uPA generation: inconclusive; DT40 TDP1 no CPT: 20.6µM*; HT1080 IDH1KD tx: 18.4µM*; IL-1B inflam inh: inconclusive; TDP1 cell CPT: 20.6µM*; HT1080NT lethal: 18.4µM*

Results for O=C(C[n+]1cccc2ccccc21)c1ccc(Br)cc1 ?
uPA generation: -97.7%; DT40 TDP1 no CPT: inconclusive; HT1080 IDH1KD tx: -17.2%; IL-1B inflam inh: -13.6; TDP1 cell CPT: inconclusive; HT1080NT lethal: -19.1%

What do the screens show for `CC1CCN(CCOCCOc2ccccc2-c2ccccc2)CC1`?
uPA generation: -3.8%; DT40 TDP1 no CPT: inconclusive; HT1080 IDH1KD tx: inconclusive; IL-1B inflam inh: inconclusive; TDP1 cell CPT: 23.1µM*; HT1080NT lethal: -12.2%

Results for CC(C)(C)OC(=O)N1CCCC(C(=O)Nc2ccc(C(=O)N3CCOCC3)cc2)C1 (stereo not drawn) ?
uPA generation: 1.8%; DT40 TDP1 no CPT: -1.6%; HT1080 IDH1KD tx: 4.3%; IL-1B inflam inh: 7.2; TDP1 cell CPT: 1.4%; HT1080NT lethal: 4.6%

Results for CCOC(=O)[C@@H](NC(=O)CC[C@H]1O[C@@H](n2ccc(=O)[nH]c2=O)[C@H](O)[C@@H]1O)C(C)C ?
DT40 TDP1 no CPT: 31.0%; HT1080 IDH1KD tx: 8.9%; IL-1B inflam inh: 18.2; TDP1 cell CPT: -0.6%; HT1080NT lethal: 4.2%

Results for NC(=O)C1CCN(C(=O)CCC(=O)N2CCOc3ccc(Cl)cc32)CC1 ?
uPA generation: 7.1%; DT40 TDP1 no CPT: 0.4%; HT1080 IDH1KD tx: 3.9%; IL-1B inflam inh: -8.2; TDP1 cell CPT: -0.5%; HT1080NT lethal: -4.3%

How did COc1ccccc1NC(=O)C(=O)c1cn(CC(=O)N2CCCC2)c2ccccc12 do in these assays?
uPA generation: 1.6%; DT40 TDP1 no CPT: -28.6%; HT1080 IDH1KD tx: -5.3%; IL-1B inflam inh: inconclusive; TDP1 cell CPT: inconclusive; HT1080NT lethal: -13.1%
